Records with an inconclusive call do not appear. Activity calls are given as the source filed them. Calls follow the shape of the dose curve; as a rule, active = well fitted cell-killing curve with a large enough effect; inconclusive = small, poorly fitted or top-dose-only effect; inactive = flat fitted curve, though single readings scatter.
Experiment: Vero cells viability qHTS for Zika virus inhibitors (AID 1347167)
Conditions: cytotoxicity counter-screen (Zika); series mostly up to 45.9 µM; activity change, negative = cytotoxicity: at the top concentration
Text: Avindra Nath, Ph.D., National Institute of Neurological Disorders and Stroke (NINDS), Bethesda, MD
Radhakrishnan Padmanabhan, Ph.D., Georgetown University (GU), Washington D.C.
Zika Virus causes congenital defects, including microcephaly and is associated with Guillain-Barre syndrome, eningoencephalitis and myelitis in infected adult. […] Using a target-based approach, we hope to establish a screening paradigm to uncover novel, cell-active NS2B-NS3 protease (Zika Virus) specific inhibitors from NCATS' collection of small molecules using qHTS.
Four assay panel was created to identify potential Zika Virus inhibitors. Namely, (1) GU unlinked NS2B-NS3 AMC tagged protease qHTS, (2) GU unlinked NS2B-NS3 Rhodamine tagged protease qHTS, (3) NINDS linked NS2B-NS3 AMC tagged protease qHTS, (4) NINDS linked NS2B-NS3 Rhodamine tagged protease qHTS. Identified inhibitors were screened against the Vero and HepG2 cell viability assays using CellTiter Glo to exclude cytotoxic compounds.
Early Translation Branch (ETB)
National Center for Advancing Translational Sciences (NCATS), Rockville, MD
National Institute of Health (NIH), Bethesda, Maryland
Vero and HepG2 Cell Viability Assay:
Vero and HepG2 cell cytotoxicity were determined using a luminescent readout with CellTiter Glo reagent (Promega, Madison, WI), which is based on measuring the ATP content within cells. Briefly, 4 microL of Vero or HepG2 cells at 2.5 x 10^5 cells/mL in DMEM containing 4% FBS were dispensed into 1536-well solid bottom tissue treated white plate using a Multidrop Combi dispenser (Thermo Scientific). Plates were incubated at 37 degrees C, 95% humidity, and 5% CO2 overnight to allow for cell attachment. Compounds were dissolved in DMSO at different concentrations and transferred via pintool (Wako Automation), for a final concentration of 0.029 µM - 57 microM. Plates were again incubated for 24 to 48 hours, followed by a 2 microL addition of CellTiter Glo. Finally, plates were incubated for 30 minutes at 37 degrees C and 5% CO2 before being read on a ViewLux (Perkin Elmer) for luminescence.
% is scaled to controls: 0 for no effect and ±100 for the full control effect; potency is read from the fitted curve at half-maximal effect.

Compound	activity change, negative = cytotoxicity	Potency
Nc1nc(N)c2nc(CNc3ccc(C(=O)NC(CCC(=O)O)C(=O)O)cc3)cnc2n1 (configuration not stated)	-5.36% (inactive)	–
CCn1cc(C(=O)O)c(=O)c2cc(F)c(N3CCNCC3)cc21	0.457% (inactive)	–
CNC(=O)c1cc(Oc2ccc(NC(=O)Nc3ccc(Cl)c(C(F)(F)F)c3)cc2)ccn1	–	7.58 µM (active)
Nc1nc(=S)c2[nH]cnc2[nH]1	–	inactive
CNC1CCCN(c2c(F)cc3c(=O)c(C(=O)O)cn(C4CC4)c3c2OC)C1 (configuration not stated)	–	inactive
CCCc1nc(C)c2c(=O)[nH]c(-c3cc(S(=O)(=O)N4CCN(CC)CC4)ccc3OCC)nn12	-3.8% (inactive)	–
OCc1ccc(-c2nn(Cc3ccccc3)c3ccccc23)o1	-0.607% (inactive)	–
O=C(O)c1cn(C2CC2)c2cc(N3CCNCC3)c(F)cc2c1=O	-3.46% (inactive)	–
COC(=O)Nc1nc2ccc(C(=O)c3ccccc3)cc2[nH]1	-6.27% (inactive)	–
COc1c(N2CCNC(C)C2)c(F)cc2c(=O)c(C(=O)O)cn(C3CC3)c12 (configuration not stated)	–	inactive
COc1cc(NCc2ccc3nc(N)nc(N)c3c2C)cc(OC)c1OC	-4.67% (inactive)	–
O=C(O)c1ccc(-n2nc(-c3ccccc3O)nc2-c2ccccc2O)cc1	-6.77% (inactive)	–
